Measurements from PubChem BioAssay AID463173 (ICCB-Longwood Screening Facility, Harvard Medical School, 2010).
About 4,300 (8.3%) of roughly 52,000 compounds were called active. Cut-off read from the data, not from the text of the source: active = survival mostly below about 52% (no sharp cut-off); inactive = mostly above about 56%. The entries come from a sample that favours actives as a whole.

What follows are compounds tested on DeltatarO mutant (assay: S. aureus survival, RN4220 and DeltatarO strains – OD600, teichoic acid synthesis inhibitors, primary screen (AID 463173)). Settings: S. aureus RN4220 wild type/DeltatarO growth, OD600, 18 h, hits give low values, screened at 18.75 µg/mL (by protocol).
O=C(Nc1ccccn1)NC12CC3CC(CC(C3)C1)C2 was tested, and the survival was 106% (inactive). Cc1ccc2c(c1)N(C(=O)CCC(=O)Nc1ccccc1Cl)CC(C)O2 (stereo unspecified) was tested, and the survival was 105% (inactive). In the case of CC(=O)Nc1nonc1-c1nnc(SCc2ccc(F)cc2)n1C, the survival is reported as 44% (inactive). For CN(C)S(=O)(=O)N(CC(=O)NCCSCc1cccc(Cl)c1)c1ccccc1, the survival was 57% (inactive). For O=C(Nc1ccc(F)cc1)c1nc(SCc2ccccc2F)ncc1Cl, the survival was 99% (inactive). For COc1ccc(Cn2nnnc2C(c2ccccn2)N2CCc3ccccc3C2)cc1 (stereo unspecified), the survival was 74% (inactive). For Cc1ccc(Cl)cc1NC(=O)CN1C(=O)C(C)(C)c2cc(S(=O)(=O)N3CCCCC3)ccc21, the survival was 6% (active). In the case of CC(C)c1ccc(OCC(=O)Nc2c(C(=O)c3ccc(F)cc3)oc3ccccc23)cc1, the survival is reported as 65% (active). For COC(=O)c1ccc(-c2nc3ccc(C)cc3o2)cc1, the survival was 102% (inactive). With Cc1ccc(CNC(=O)Cn2c(=O)n(Cc3ccc(F)cc3)c(=O)c3sc4ccccc4c32)cc1 the survival was 92% (inactive). With COC(=O)c1ccccc1NC(=O)c1cc2nc(-c3ccc(OC)cc3)cc(C(F)(F)F)n2n1 the survival was 36% (active). CN1CCN(C(CNC(=O)C(=O)Nc2ccc(Cl)cc2)c2cccnc2)CC1 (stereo unspecified) was tested, and the survival was 86% (inactive). In the case of COc1ccccc1OCC(=O)NCC1(N(C)C)CCCCC1, the survival is reported as 91% (inactive). With CCOC(=O)c1ccc(NC(=O)NCCOCCn2c(=O)oc3ccccc32)cc1 the survival was 77% (inactive). For CCSc1nn(CC(=O)Nc2cccc(CC)c2)c(N)c1S(=O)(=O)c1ccccc1, the survival was 101% (inactive). In the case of Cc1ccc(S(=O)(=O)N(CC(=O)Nc2ccc(Cl)cc2Cl)c2ccccc2C)cc1, the survival is reported as 106% (inactive). For COc1cccc(C(=O)Nc2cccc(C(=O)OCc3cc(=O)n4c(C)csc4n3)c2)c1, the survival was 128% (inactive). For COC(=O)c1cc2sc(C)cc2n1Cc1ccc(F)cc1Cl, the survival was 76% (inactive). O=c1ccc(-c2ccccc2)nn1Cc1c(F)cccc1Cl was tested, and the survival was 55% (inactive). COc1ccc(C)cc1NC(=O)N1CCC(CN2CCC(C)CC2)CC1 was tested, and the survival was 91% (inactive). With O=C(Nc1ccc(N2CCC(c3ccccc3)C2)c(C(=O)O)c1)c1ccc(Cl)cc1 (stereo unspecified) the survival was 60% (inactive). In the case of Cc1ccc(Cl)cc1NC(=O)CSc1nc2ccccc2c2nc(-c3ccccc3)nn12, the survival is reported as 113% (inactive). Cc1ccc(C)c(NC(=O)Cn2c(=O)n(Cc3ccc4c(c3)OCO4)c(=O)c3ccc(C(=O)NC4CCCCC4)cc32)c1 was tested, and the survival was 88% (inactive). With CCCCC(=O)N1CCN(c2nc3c(C)c(C)ccc3s2)CC1 the survival was 46% (active). For CC(C)(C)c1ccc(C(=O)NCC(c2cccnc2)N2CCc3ccccc3C2)cc1 (stereo unspecified), the survival was 98% (inactive). In the case of COc1ccc2c(c1)c1c(c(=O)n(Cc3ccccc3)c(=O)n1Cc1ccc(C)cc1)n2C, the survival is reported as 80% (inactive). CCOC(=O)c1ccc(NC(=O)Cn2c(=O)cc(C(F)(F)F)c3c(C)nn(C)c32)cc1 was tested, and the survival was 95% (inactive). With COc1ccccc1N1CCN(C(=O)Cn2c(=O)n3nc(-c4cccc(F)c4)nc3c3ccccc32)CC1 the survival was 71% (inactive). In the case of CCOC(=O)c1[nH]c2ccccc2c1NC(=O)c1ccccc1OC, the survival is reported as 51% (active). With COc1ccc(N2CCN(S(=O)(=O)c3ccc(C4CCCCC4)cc3)CC2)cc1 the survival was 79% (inactive). In the case of O=C(NCCCN1CCN(c2ccccc2F)CC1)c1ccc2nc(CCc3ccccc3)oc2c1, the survival is reported as 87% (inactive). With CCN(CC)CCNC(=O)CSc1nc2nc(C)c(Cc3ccccc3)c(C)n2n1 the survival was 86% (inactive). CC1(C)CC(=O)c2cc(C(=O)Nc3ccc(Br)cc3)c(=O)n(-c3ccc(Cl)cc3)c2C1 was tested, and the survival was 42% (active). For Nc1nc(Nc2ccccc2F)sc1C(=O)c1ccc(Cl)cc1, the survival was 2% (active). For CC(C)Oc1ccc(CNC(=O)c2ccccc2NC(=O)c2nsc3ccccc23)cc1, the survival was 122% (inactive). Cc1ccc(-c2nnc(Nc3cccc(O)c3)c3ccccc23)cc1S(=O)(=O)N1CCN(C)CC1 was tested, and the survival was 97% (inactive). COc1ccc(-c2cc(C(=O)Nc3ccc(C#N)cc3)no2)cc1 was tested, and the survival was 46% (inactive). With Cc1cccc(-n2ncc3c(NC4CCCC4)ncnc32)c1 the survival was 69% (inactive). CCC(Sc1nc2c(sc3ccccc32)c(=O)n1CCc1ccccc1)C(=O)N(CC)CC (stereo unspecified) was tested, and the survival was 54% (inactive). O=c1c2ccccc2n(Cc2cccc(F)c2)c(=O)n1Cc1ccccc1Cl was tested, and the survival was 29% (active). Cn1c(=O)n(C)c2cc(N3CCOCC3)c(NC(=O)c3ccc(Cl)cc3)cc21 was tested, and the survival was 87% (inactive). With Cc1ccc(NC(=O)c2ccc(NC(=O)N3CCSc4ncccc43)cc2)cc1Cl the survival was 109% (inactive). With CCc1cccc(NC(=O)CC2Oc3ccc(C)cc3NC2=O)c1 (stereo unspecified) the survival was 79% (inactive). For CC(C)c1nc2ccccc2c(=O)[nH]1, the survival was 91% (inactive). For CCOc1ccccc1N(CC)C(=O)Cn1ncc2c1-c1ccccc1OC2, the survival was 62% (inactive). In the case of O=C(Nc1cccc(Cl)c1)C1CCCN(c2ncnc3c2nc2n3CCCCC2)C1 (stereo unspecified), the survival is reported as 17% (active). In the case of Cc1ccc(CNC(=O)CN(c2cc(C)cc(C)c2)S(=O)(=O)c2c(C)[nH]c(=O)[nH]c2=O)cc1, the survival is reported as 91% (inactive). With COc1ccc(OC)c(NC(=O)c2cc(=O)c3c(C)cc(C)cc3o2)c1 the survival was 42% (active). O=C(Nc1cccc2cccnc12)c1cccc2c(Br)cccc12 was tested, and the survival was 70% (inactive). In the case of COCCCNC(=O)c1ccc(Cn2c(=O)c3ccccc3n(Cc3c(C)cc(C)cc3C)c2=O)cc1, the survival is reported as 107% (inactive). In the case of Nc1ccc2nc(C(F)(F)F)[nH]c2c1, the survival is reported as 95% (inactive). With Cc1oc2c(cc(NS(=O)(=O)c3ccc(Cl)cc3)c3ccccc32)c1C(=O)OCc1ccccc1 the survival was 52% (inactive). In the case of Cc1oc2ncnc(N3CCCCC3)c2c1C(=O)NCC1CCN(Cc2cccc(F)c2)CC1, the survival is reported as -5% (active). For COc1ccc(NC(=O)CSc2nnc(NC(=O)Nc3ccccc3)s2)cc1OC, the survival was 86% (inactive). In the case of CCOC(=O)c1ccc(-c2ccc(/C=C(\C#N)C(=O)Nc3ccc(OCC)cc3)o2)cc1, the survival is reported as 60% (inactive). With Cc1csc2nc(-c3cccc(NC(=O)c4c(F)cccc4F)c3)cn12 the survival was 128% (inactive).
